This note sets out measurements from PubChem BioAssay (NCI).

The panel holds about 83,000 compounds, 20% with a hit somewhere; the sample as a whole holds those more often.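 Results are percent growth after 48 hours of single-concentration exposure. 100 means growth as in untreated cells, lower positive values show inhibition; negative values down to -100 show cell death.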 Unmarked numbers belong to inactive results. Activity calls are given as the source filed them. The calls were made as follows: active = growth percent below 10; inactive = the rest.

Some test systems named below: DU-145 prostate; K-562 leukemia; MDA-MB-231 breast; RXF 393 renal; SF-268 CNS; SF-295 CNS; SF-539 CNS; UACC-257 melanoma; HCT-15 colon; HT29 colon; SNB-75 CNS; SNB-19 CNS; U251 CNS; PC-3 prostate; SK-MEL-5 melanoma; UACC-62 melanoma; LOX IMVI melanoma; SK-MEL-28 melanoma; MALME-3M melanoma; M14 melanoma.
Assay in all cases: NCI-60 one-dose screen, 48 h (100 = growth as untreated, 0 = no growth, -100 = all killed)
What all share (details): 10 µM unless noted

For the molecule `Cc1nc(Nc2ccc(NC(=S)Nc3ccccc3)cc2)nc2nc(SCc3ccccc3)[nH]c(=O)c12`, the growth with DU-145 prostate is 104%; in the assay with K-562 leukemia it was 72.1%; in the assay with MDA-MB-231 breast, 76.9%; with RXF 393 renal, -24% (active); in the assay on SF-268 CNS it was 98.4%; with SF-295 CNS, 169%. Moreover, the growth is 63.3% with SF-539 CNS; 74.8% in the assay with UACC-257 melanoma; 108% in the assay with HCT-15 colon; 120% in the assay on HT29 colon; 104% with SNB-75 CNS; 102% with SNB-19 CNS. In addition, the growth was 100% in the assay on U251 CNS; 100% with PC-3 prostate; 99.7% with SK-MEL-5 melanoma; 81.7% with UACC-62 melanoma; 101% in the assay with LOX IMVI melanoma; 115% in the assay with SK-MEL-28 melanoma.
Turning to `CCOC(=O)N1CCc2c(sc3c2C(=O)N[C@H](c2ccc(OC)cc2)N3)C1`, the growth with DU-145 prostate was 113%; in the assay with MALME-3M melanoma it was 96.7%; in the assay with MDA-MB-231 breast, 104%; with RXF 393 renal, 113%; with SF-268 CNS, 101%; with SF-295 CNS, 97%. Moreover, the growth was 100% with SF-539 CNS; 86.6% in the assay with UACC-257 melanoma; 94.7% with M14 melanoma; 106% with HCT-15 colon; 86.2% in the assay on HT29 colon; 91.7% in the assay on SNB-75 CNS. Also, the growth in the assay on SNB-19 CNS was 90%; in the assay with U251 CNS, 96.7%; in the assay with PC-3 prostate, 89.1%; in the assay with SK-MEL-5 melanoma, 99.1%; with UACC-62 melanoma, 91.8%; in the assay on LOX IMVI melanoma, 101%. Moreover, the growth with SK-MEL-28 melanoma was 109%.
In the case of `CCCCN(CCCC)CCCn1c(=O)c2sc3ncccc3c2n2nnc(-c3ccccc3)c12`, the growth with DU-145 prostate was 114%; with K-562 leukemia, 108%; with MDA-MB-231 breast, 93.8%; with RXF 393 renal it was 111%; in the assay with SF-268 CNS it was 112%; in the assay on SF-539 CNS it was 99.6%. In addition, the growth in the assay on UACC-257 melanoma is 104%; in the assay with M14 melanoma, 107%; in the assay with HCT-15 colon, 99.8%; in the assay on HT29 colon, 74.4%; with SNB-75 CNS, 86.1%; in the assay with SNB-19 CNS, 101%. In addition, the growth with U251 CNS is 95.3%; in the assay on PC-3 prostate, 91.3%; with SK-MEL-5 melanoma it was 107%; in the assay with UACC-62 melanoma, 90.8%; with LOX IMVI melanoma, 110%; with SK-MEL-28 melanoma, 98.4%.
In the case of `Nc1c(-c2nc3ccccc3c(=O)[nH]2)nnn1-c1ccc(Cl)cc1`, the growth with DU-145 prostate is 77.3%; in the assay on MALME-3M melanoma it was 83.3%; in the assay on MDA-MB-231 breast, 85%; in the assay on RXF 393 renal, 81.9%; in the assay on SF-268 CNS it was 66.8%; with SF-295 CNS, 73.6%. Moreover, the growth with SF-539 CNS was 50.5%; in the assay with UACC-257 melanoma it was 84.8%; in the assay on HCT-15 colon, 93.1%; with HT29 colon, 68.7%; in the assay on SNB-75 CNS, 24.7%; in the assay with SNB-19 CNS, 76%. In addition, the growth is 74.6% in the assay on U251 CNS; 85.3% in the assay with PC-3 prostate; 92.6% with SK-MEL-5 melanoma; 99.1% in the assay with UACC-62 melanoma; 107% with LOX IMVI melanoma; 81.1% with SK-MEL-28 melanoma.
Take `CC(=O)NCC(=O)Nc1ccc(-c2nnc3ccccn23)nc1.CC(=O)NCC(=O)Nc1ccc(-c2nnc3ccccn23)nc1.[Pt+2]`: the growth in the assay with DU-145 prostate is 109%; with MALME-3M melanoma it was 105%; in the assay with MDA-MB-231 breast, 104%; in the assay with RXF 393 renal, 117%; in the assay with SF-268 CNS, 109%; in the assay on SF-295 CNS it was 117%. For the same molecule, the growth in the assay with SF-539 CNS was 110%; in the assay with UACC-257 melanoma, 78.7%; in the assay with HCT-15 colon it was 109%; in the assay on HT29 colon, 98.3%; in the assay with SNB-75 CNS, 132%; with SNB-19 CNS it was 107%. The growth in the assay with U251 CNS is 99.4%; in the assay on PC-3 prostate it was 101%; with SK-MEL-5 melanoma, 108%; in the assay with UACC-62 melanoma, 110%; in the assay with LOX IMVI melanoma, 106%; in the assay on SK-MEL-28 melanoma it was 118%.
As to `Cc1c(Cl)cccc1NS(=O)(=O)c1ccccc1`, the growth is 143% in the assay with DU-145 prostate; 124% with MALME-3M melanoma; 102% with MDA-MB-231 breast; 95.3% in the assay on RXF 393 renal; 104% with SF-268 CNS; 95.2% in the assay on SF-295 CNS. The growth is 102% in the assay with SF-539 CNS; 95.1% in the assay on UACC-257 melanoma; 105% in the assay with M14 melanoma; 97.3% in the assay with HCT-15 colon; 99.8% in the assay with HT29 colon; 87.9% in the assay on SNB-75 CNS. The growth in the assay with SNB-19 CNS was 106%; in the assay with U251 CNS, 106%; in the assay with SK-MEL-5 melanoma, 96.7%; with UACC-62 melanoma, 102%; in the assay with LOX IMVI melanoma, 104%; in the assay on SK-MEL-28 melanoma it was 99%.
In the case of `COc1ccc(N(C)c2nc(Cl)nc3cnn(C)c23)cc1`, the growth with DU-145 prostate was 7.13% (active); with MALME-3M melanoma, 75.3%; with MDA-MB-231 breast it was 19.2%; in the assay with RXF 393 renal it was 44.8%; in the assay on SF-268 CNS, 29.1%; with SF-295 CNS, 17.9%. The growth in the assay with SF-539 CNS was -9.34% (active); with UACC-257 melanoma, 38.1%; in the assay with HCT-15 colon, 9.08% (active); in the assay with HT29 colon it was -9.42% (active); with SNB-75 CNS, 18.7%; in the assay on SNB-19 CNS, 29.7%. The growth in the assay on U251 CNS was 17.8%; in the assay with PC-3 prostate, 16.2%; with SK-MEL-5 melanoma, -25.2% (active); in the assay with UACC-62 melanoma it was 32%; with LOX IMVI melanoma, 18.7%; with SK-MEL-28 melanoma, 58.2%.
With `O=[N+]([O-])c1ccc(-c2cc3c(Nc4ccc(Sc5nc6ccccc6s5)c(Cl)c4)ncnc3s2)cc1`, the growth is 44.9% in the assay with DU-145 prostate; 62.9% in the assay with MALME-3M melanoma; 29.2% with MDA-MB-231 breast; 68.8% in the assay on RXF 393 renal; 39.4% in the assay with SF-268 CNS; 23.2% in the assay on SF-295 CNS. The growth in the assay on SF-539 CNS was 54.3%; in the assay with UACC-257 melanoma, 66.6%; with M14 melanoma it was 35.2%; in the assay on HCT-15 colon, 23.7%; in the assay on HT29 colon it was 13.9%; with SNB-75 CNS, 83.9%. For the same molecule, the growth in the assay on SNB-19 CNS was 23.7%; in the assay with U251 CNS it was 23%; in the assay with PC-3 prostate it was 28.3%; in the assay on SK-MEL-5 melanoma, 59.1%; in the assay on UACC-62 melanoma it was 54.9%; in the assay with LOX IMVI melanoma, 29.6%. Also, in the assay with SK-MEL-28 melanoma, the growth is 75.2%.
